PubChem BioAssay (NCI)
This is part of a sample that, as a whole, favours compounds with a hit. Of some 83,000 tested, about 20% had one in any assay.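 Step 1: grow cells in 96-well plates. Step 2: add test compound at a single concentration. Step 3: incubate 48 h. Step 4: record percent growth.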 Activity calls are given as the source filed them. The calls were made as follows: active = growth percent below 10; inactive = the rest.

Assays:
Assay in all cases: NCI-60 one-dose screen, 48 h (100 = growth as untreated, 0 = no growth, -100 = all killed)
Details in all cases: 10 µM unless noted
NCI/ADR-RES ovarian = test system: NCI/ADR-RES ovarian
T-47D breast = test system: T-47D breast
BT-549 breast = test system: BT-549 breast
MDA-MB-435 melanoma = test system: MDA-MB-435 melanoma
SW-620 colon = test system: SW-620 colon
MCF7 breast = test system: MCF7 breast
HCT-116 colon = test system: HCT-116 colon
HCC-2998 colon = test system: HCC-2998 colon
KM12 colon = test system: KM12 colon

Measured: growth

CC(=O)O[C@H](C[C@H](C(C)C)N(C)C(=O)[C@@H](NC(=O)[C@H]1CCCCN1C)C(C)C)c1cccc(C(=O)N[C@@H](Cc2ccccc2)C[C@H](C)C(=O)O)n1
inactive: T-47D breast 47.7% | SW-620 colon 23.7% | MCF7 breast 15.9%
active: NCI/ADR-RES ovarian 8.24% | BT-549 breast -8.23% | MDA-MB-435 melanoma -37.7% | HCT-116 colon 2.75% | HCC-2998 colon 9.77% | KM12 colon 4.91%

O=C1NC(=O)C(=Cc2cn(C(=O)c3ccccc3)c3ccccc23)C(=O)N1
inactive: NCI/ADR-RES ovarian 97.1% | T-47D breast 95.2% | BT-549 breast 105% | MDA-MB-435 melanoma 105% | SW-620 colon 93.7% | MCF7 breast 89.4% | HCT-116 colon 102% | HCC-2998 colon 93.4% | KM12 colon 108%

CN(C)CC(C(=O)Cc1ccccc1)c1ccccc1 (stereo not drawn)
inactive: NCI/ADR-RES ovarian 76.5% | BT-549 breast 76.3% | MDA-MB-435 melanoma 26.8% | SW-620 colon 20.6% | HCC-2998 colon 116%
active: T-47D breast -37.8% | MCF7 breast 1.13% | HCT-116 colon 2.48% | KM12 colon -1.54%

COc1ccc2c(c1)c(-c1nc(-c3cn(C)c4ncccc34)cs1)cn2CCCCN1CCCCC1
active: NCI/ADR-RES ovarian 5.12% | MDA-MB-435 melanoma -88.9% | SW-620 colon -64.3% | MCF7 breast -76.5% | HCT-116 colon -93% | KM12 colon -68.7%
inactive: T-47D breast 61% | BT-549 breast 85.1% | HCC-2998 colon 95.3%

COC(C(=O)[C@@H](O)[C@@H](C)O)[C@@H]1Cc2cc3cc(O[C@H]4C[C@@H](O[C@H]5C[C@@H](O)[C@H](O)C(C)O5)[C@H](O)C(C)O4)c(C)c(O)c3c(O)c2C(=O)[C@H]1O[C@H]1C[C@@H](O[C@H]2C[C@@H](O[C@H]3C[C@@H](O)[C@@H](O)C(C)O3)[C@@H](O)C(C)O2)[C@H](O)C(C)O1 (stereo partly drawn)
inactive: NCI/ADR-RES ovarian 85.5% | SW-620 colon 22.2%
active: T-47D breast -1.75% | BT-549 breast -27.2% | MDA-MB-435 melanoma -37.2% | MCF7 breast 0.0061% | HCT-116 colon 2.29% | HCC-2998 colon -5.17% | KM12 colon 4.05%

O=C1N[C@@H]2[C@@H](O)[C@@H](O)[C@H](O)C[C@H]2c2cc3c(c(O)c21)OCO3
active: NCI/ADR-RES ovarian 1.95% | T-47D breast -8.46% | BT-549 breast -12.5% | MDA-MB-435 melanoma -42.2% | SW-620 colon -0.0451% | MCF7 breast 1.73% | HCT-116 colon -1.49% | HCC-2998 colon -22.8% | KM12 colon -11.5%

CCCCCCCCCCCCCCCCCC1OC[C@@H](COC(=O)O[C@@H](C(=O)O[C@H]2C[C@@]3(O)[C@@H](OC(=O)c4ccccc4)[C@@H]4[C@]5(OC(C)=O)CO[C@@H]5C[C@H](O)[C@@]4(C)C(=O)[C@H](OC(C)=O)C(=C2C)C3(C)C)[C@@H](NC(=O)c2ccccc2)c2ccccc2)O1 (stereo partly drawn)
inactive: NCI/ADR-RES ovarian 106% | T-47D breast 51.9% | BT-549 breast 55.2% | SW-620 colon 45.7% | MCF7 breast 24.9% | HCT-116 colon 23.4% | HCC-2998 colon 56.8% | KM12 colon 28.7%
active: MDA-MB-435 melanoma -41.2%

CNC(=O)Oc1cccc(C(F)(F)F)c1
inactive: NCI/ADR-RES ovarian 109% | T-47D breast 98.9% | BT-549 breast 108% | MDA-MB-435 melanoma 126% | SW-620 colon 104% | MCF7 breast 109% | HCT-116 colon 107% | HCC-2998 colon 113% | KM12 colon 110%

CNC(=O)Oc1ccc2c(c1)OCO2
inactive: NCI/ADR-RES ovarian 109% | T-47D breast 99.9% | BT-549 breast 97.1% | MDA-MB-435 melanoma 103% | SW-620 colon 107% | MCF7 breast 95.7% | HCT-116 colon 111% | HCC-2998 colon 106% | KM12 colon 101%

CCCCCCCCC(CO)NCCc1ccccc1 (stereo not drawn)
inactive: NCI/ADR-RES ovarian 112% | T-47D breast 96% | BT-549 breast 114% | MDA-MB-435 melanoma 103% | SW-620 colon 96.2% | MCF7 breast 103% | HCT-116 colon 78.8% | HCC-2998 colon 111% | KM12 colon 99.9%

CC1=C(O)[C@@](C)(CCCCC[C@H](C)CCCCc2ccc(O)cc2)OOC1=O
inactive: NCI/ADR-RES ovarian 88.5% | T-47D breast 89% | BT-549 breast 97.4% | MDA-MB-435 melanoma 82.6% | SW-620 colon 109% | MCF7 breast 98.8% | HCT-116 colon 88.6% | HCC-2998 colon 115% | KM12 colon 90.1%

COc1cc(NC(C)CCCNC2CN3CCC2CC3)c2ncccc2c1 (stereo not drawn)
active: MCF7 breast 0.157%
inactive: NCI/ADR-RES ovarian 96.9% | T-47D breast 69.9% | BT-549 breast 86% | MDA-MB-435 melanoma 94.3% | SW-620 colon 72.6% | HCT-116 colon 66.4% | HCC-2998 colon 75.4% | KM12 colon 85.5%

ClCCN(CCCl)c1nc(Cl)c(C2CC(c3ccccc3)=NN2c2cc(Cl)cc(Cl)c2)s1 (stereo not drawn)
inactive: NCI/ADR-RES ovarian 103% | T-47D breast 97.8% | BT-549 breast 107% | MDA-MB-435 melanoma 109% | SW-620 colon 98.5% | MCF7 breast 97.5% | HCT-116 colon 98.1% | HCC-2998 colon 105% | KM12 colon 100%

c1ccc(CSC(c2ccccc2)c2ccccc2)cc1
inactive: NCI/ADR-RES ovarian 106% | T-47D breast 117% | BT-549 breast 116% | MDA-MB-435 melanoma 114% | SW-620 colon 103% | MCF7 breast 124% | HCT-116 colon 89.8% | HCC-2998 colon 107% | KM12 colon 106%

CC[CH2][Sn]([Cl])([Cl])[CH2]CC
active: T-47D breast -3.16%
inactive: NCI/ADR-RES ovarian 106% | BT-549 breast 60.7% | MDA-MB-435 melanoma 79.8% | SW-620 colon 36.9% | MCF7 breast 50.4% | HCT-116 colon 79.9% | HCC-2998 colon 87.7% | KM12 colon 101%

COC(=O)[C@@H](C)C[C@H](Cc1ccccc1)NC(=O)c1csc([C@@H](C[C@H](C(C)C)N(C)C(=O)[C@@H](NC(=O)[C@H]2CCCCN2C)C2CC2)OC(C)=O)n1
active: NCI/ADR-RES ovarian 8.28% | BT-549 breast -30.6% | MDA-MB-435 melanoma -12.1% | HCT-116 colon 7.53% | KM12 colon 5.07%
inactive: T-47D breast 73% | SW-620 colon 48.4% | MCF7 breast 16.3% | HCC-2998 colon 15.9%

CC(=O)OC1CCC2C3CCC4=C/C(=N/OC(=O)c5ccc(N(CCCl)CCCl)cc5)CCC4(C)C3CC(C)C12 (stereo not drawn)
active: NCI/ADR-RES ovarian -13.2%
inactive: T-47D breast 43.8% | BT-549 breast 110% | MDA-MB-435 melanoma 78.3% | SW-620 colon 83.4% | MCF7 breast 99.3% | HCT-116 colon 54.6% | HCC-2998 colon 98.6% | KM12 colon 73.6%

Cc1cc(N(CCCl)CCCl)ccc1C=Nc1ccccc1-c1ccccc1
inactive: NCI/ADR-RES ovarian 59.8% | T-47D breast 27.5% | BT-549 breast 83.7% | MDA-MB-435 melanoma 93.5% | SW-620 colon 67% | MCF7 breast 39.1% | HCT-116 colon 75.8% | HCC-2998 colon 96.9% | KM12 colon 97.3%

COc1cc(/C=C/[N+](=O)[O-])c([N+](=O)[O-])cc1OC
active: SW-620 colon -57.3% | MCF7 breast 8.83% | HCT-116 colon -62.4%
inactive: NCI/ADR-RES ovarian 13.5% | T-47D breast 16.5% | BT-549 breast 87.3% | MDA-MB-435 melanoma 14% | HCC-2998 colon 86.3% | KM12 colon 18.5%

Cc1c(C)c([N+](=O)[O-])c(C)c(C)c1[N+](=O)[O-]
inactive: NCI/ADR-RES ovarian 107% | T-47D breast 101% | BT-549 breast 106% | MDA-MB-435 melanoma 91.9% | SW-620 colon 112% | MCF7 breast 107% | HCT-116 colon 115% | HCC-2998 colon 104% | KM12 colon 110%

OCc1ccc2c(c1)OCO2
inactive: NCI/ADR-RES ovarian 105% | T-47D breast 86.4% | BT-549 breast 106% | MDA-MB-435 melanoma 102% | SW-620 colon 102% | MCF7 breast 93% | HCT-116 colon 101% | HCC-2998 colon 102% | KM12 colon 103%

CNCc1cccnc1
inactive: NCI/ADR-RES ovarian 104% | T-47D breast 98.4% | BT-549 breast 124% | MDA-MB-435 melanoma 95.9% | SW-620 colon 107% | MCF7 breast 105% | HCT-116 colon 107% | HCC-2998 colon 96.6% | KM12 colon 104%

COC(=O)CC[C@H](Cc1ccccc1)NC(=O)c1csc([C@@H](C[C@H](C(C)C)N(C)C(=O)[C@@H](NC(=O)[C@H]2CCCCN2C)C(C)C)OC(C)=O)n1
inactive: NCI/ADR-RES ovarian 30.4% | T-47D breast 77.8% | SW-620 colon 35.8% | MCF7 breast 17.1% | HCT-116 colon 20.8% | HCC-2998 colon 42.4% | KM12 colon 24.8%
active: BT-549 breast -22.4% | MDA-MB-435 melanoma 1.58%

Cc1cc(N(CCCl)CCCl)ccc1C=Nc1ccc(-c2csc(Cc3ccccc3)n2)cc1
inactive: NCI/ADR-RES ovarian 61.6% | T-47D breast 45.3% | BT-549 breast 69% | MDA-MB-435 melanoma 78.3% | SW-620 colon 83.2% | MCF7 breast 44.5% | HCT-116 colon 77% | HCC-2998 colon 71.7% | KM12 colon 89.8%

Nc1ccc(-c2nc3cc(F)ccc3[se]2)cc1F
active: MCF7 breast 5.06%
inactive: NCI/ADR-RES ovarian 91.5% | T-47D breast 14.6% | BT-549 breast 67.8% | MDA-MB-435 melanoma 97.7% | SW-620 colon 97.2% | HCT-116 colon 58.9% | HCC-2998 colon 30.9% | KM12 colon 54%

CC1[C@H](C)OC(=O)CC(O)CC(O)CC(O)CCC(O)C(O)C[C@]2(O)CC(O)C(C(=O)O)C(CC(OC3O[C@H](C)[C@@H](O)[C@H](N)[C@@H]3O)/C=C/C=C/C=C/C=C/CC/C=C/C=C/[C@H](C)[C@H]1O)O2 (stereo partly drawn)
inactive: NCI/ADR-RES ovarian 93.2% | T-47D breast 108% | BT-549 breast 105% | MDA-MB-435 melanoma 102% | SW-620 colon 99.5% | MCF7 breast 104% | HCT-116 colon 97% | HCC-2998 colon 103% | KM12 colon 106%

C1CCC2(CC1)OOCNCOO2
inactive: NCI/ADR-RES ovarian 101% | T-47D breast 89.8% | BT-549 breast 106% | MDA-MB-435 melanoma 101% | SW-620 colon 103% | MCF7 breast 45.7% | HCT-116 colon 92.8% | HCC-2998 colon 106% | KM12 colon 95.9%
